Measurements as given in PubChem BioAssay.

experiment: RAM pathway blockade in budding yeast – dse1pr::URA3 reporter, 5-FOA selection, pilot screen (AID 869);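 also: 0% = DMSO wells with no growth and 100% = 10 µM 1-NA-PP1 with full growth; RAM network block rescues cells from 5-FOA so hits raise OD615 growth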; conditions: S. cerevisiae dse1pr::URA3 5-FOA growth, OD615, 2 d; at 10 µM; active compounds read high; strain carries analog-sensitive mutant Cbk1 kinase;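 active = inhibition over a set limit, the all-compound mean plus 3 SD, in both replicate runs; inconclusive = over that limit in just one replicate run; inactive = at or under that limit in both runs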

inhibition, inactive:
O=C(NCC1CCCO1)C1CC(=O)N(c2ccc(F)c(Cl)c2)C1 (stereo not given) 1.5%
Oc1cnn(-c2ccccc2)c1 0.91%
Cc1c(NC(=O)c2ccc(F)cc2)c(=O)n(-c2ccccc2)n1C 1.34%
COC(=O)C1=CN(C(C)C)C=C(C(=O)OC)C1c1cccc(OC)c1 0.405%
O=C(CSc1nnc(-c2ccccc2Cl)o1)N1CCCCC1 0.32%
CC1Cc2nc(SCC(=O)Nc3nccs3)n(Cc3ccccc3)c(=O)c2S1 (stereo not given) 2.21%
COc1ccc(Cn2nnc3c(=O)[nH]c(C(=O)NCCc4ccc(F)cc4)nc32)cc1OC 2.69%
CCOC(=O)c1c(C)n(C)c2ccc(OCC(O)CN3CCN(C)CC3)cc12 (stereo not given) 1.1%
C=CCn1c(O)c(C2=c3ccccc3=NC2=O)sc1=Nc1ccc(O)cc1 1.98%
Cc1ccc(-c2cc(C(F)(F)F)n3ncc(C(=O)NCc4ccco4)c3n2)cc1 2.67%
CSc1ccc(C2C(C#N)=C(N)N(c3ccccc3)C3=C2C(=O)CCC3)cc1 (stereo not given) 1.18%
Cc1ccn2cc(CCNC(=O)c3ccc(Br)o3)nc2c1 3.01%
COc1cccc(N2CCN(c3ncnc4c3cnn4-c3ccc(C)cc3C)CC2)c1 1.66%
COc1cc(CO)cc(Br)c1OCC(=O)O 0.03%
COc1ccc(Cc2nnc(SC)[nH]c2=O)cc1OC 0.225%
COc1ccccc1CNC(=O)C1CCN(S(=O)(=O)c2cccc3cccnc23)CC1 -0.9%
CCOC(=O)N1CCN(C(=O)CSc2nc3c(cnn3-c3ccc(C)cc3)c(=O)[nH]2)CC1 -0.44%
CCOC(=O)c1ccc2nc(NC(=O)C(C)C)sc2c1 1.98%
Cc1ccc(C2=CC(c3ccc(N(C)C)cc3)n3nnnc3N2)cc1 (stereo not given) 2.63%
Cn1c(=O)c2c(nc(CN3CCOCC3)n2CCCO)n(C)c1=O 1.76%
COCCCNC(=O)Cn1cc2c(n1)CCCCC2 -0.6%
O=C(NCc1ccco1)c1cnccn1 2.81%
CCCCn1c(CCNC(=O)CCC)nc2ccccc21 2.43%
COc1ccc2[nH]c(C)c(CCN3C(=O)C4C5C=CC(C5)C4C3=O)c2c1 (stereo not given) 0.285%
O=C1CCc2cc(S(=O)(=O)NC(Cc3ccccc3)C(=O)NCC3CCCO3)ccc2N1 (stereo not given) 2.2%
CCOC(=O)c1c(N)sc(C(N)=O)c1C 1.25%
O=C(NCCCN1CCC(Cc2ccccc2)CC1)C1CC(=O)N(C2CCCC2)C1 (stereo not given) -0.05%
Cc1ccc(Cl)cc1N1CCN(C(=O)C2CCN(c3nnc(-n4cccc4)s3)CC2)CC1 4.06%
CC(=O)c1c(C)[nH]c(C(=O)N2c3ccccc3CC2C)c1C (stereo not given) 0.755%
Cc1ccc2cc(CCNC(=O)C3CCCC3)c(=O)[nH]c2c1 3.17%
CCCCN(C)CCNC(=O)Cn1c(=O)sc2ccccc21 1.31%
CCOC(=O)N1CCN(c2ccc3nnnn3n2)CC1 0.275%
CCCOc1ccc(C2c3c(oc4cc(C)c(C)cc4c3=O)C(=O)N2CCCN(C)C)cc1OCC (stereo not given) 3.69%
CCOC(=O)C1=C2N(C)c3ccccc3N2CCC1=O 1.9%
CCNc1nc(OCCNS(=O)(=O)c2cc(C)ccc2C)nc(N(C)C)n1 0.025%
O=C(c1cc(-c2cccc(O)c2)on1)N1CCOCC1 2.15%
Cc1cc(C(=O)NC2CCCC2)on1 1.71%
O=C(Nc1cccc(C(F)(F)F)c1)c1cnc2n(c1=O)CCS2 2.6%
Cn1c(=O)c2c(nc(CN3CCCCC3)n2Cc2c(F)cccc2Cl)n(C)c1=O 3.12%
CCC(C)Sc1nnc(Cc2cc(=O)[nH]c(=O)[nH]2)n1-c1ccc(F)cc1 (stereo not given) 0.605%
